# Assay results reported in the supplement of paper PMC3545927.
# Some of the results follow. How many sequences the whole screen found active is unknown.
# Target: furin, P09958
# Experiment: furin cleavage Z-score vs untreated control; higher = more cleavage, active = 3.5 or more, inactive = 1 or less, 8 variable residues between constant flanks
# Method in brief: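 Read counts from sequencing released DNA gave abundance for each bead-bound 8-mer peptide–cDNA fusion cut by purified furin over 7.5, 15 or 30 min. The cleavage Z-score compares log counts with furin-free reactions after lowess adjustment and median absolute deviation scaling.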
# 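Note: purified furin at 1:10 enzyme:substrate in 50 mM HEPES pH 7.5.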
# Chain of furin, P09958 (P09958 whole entry): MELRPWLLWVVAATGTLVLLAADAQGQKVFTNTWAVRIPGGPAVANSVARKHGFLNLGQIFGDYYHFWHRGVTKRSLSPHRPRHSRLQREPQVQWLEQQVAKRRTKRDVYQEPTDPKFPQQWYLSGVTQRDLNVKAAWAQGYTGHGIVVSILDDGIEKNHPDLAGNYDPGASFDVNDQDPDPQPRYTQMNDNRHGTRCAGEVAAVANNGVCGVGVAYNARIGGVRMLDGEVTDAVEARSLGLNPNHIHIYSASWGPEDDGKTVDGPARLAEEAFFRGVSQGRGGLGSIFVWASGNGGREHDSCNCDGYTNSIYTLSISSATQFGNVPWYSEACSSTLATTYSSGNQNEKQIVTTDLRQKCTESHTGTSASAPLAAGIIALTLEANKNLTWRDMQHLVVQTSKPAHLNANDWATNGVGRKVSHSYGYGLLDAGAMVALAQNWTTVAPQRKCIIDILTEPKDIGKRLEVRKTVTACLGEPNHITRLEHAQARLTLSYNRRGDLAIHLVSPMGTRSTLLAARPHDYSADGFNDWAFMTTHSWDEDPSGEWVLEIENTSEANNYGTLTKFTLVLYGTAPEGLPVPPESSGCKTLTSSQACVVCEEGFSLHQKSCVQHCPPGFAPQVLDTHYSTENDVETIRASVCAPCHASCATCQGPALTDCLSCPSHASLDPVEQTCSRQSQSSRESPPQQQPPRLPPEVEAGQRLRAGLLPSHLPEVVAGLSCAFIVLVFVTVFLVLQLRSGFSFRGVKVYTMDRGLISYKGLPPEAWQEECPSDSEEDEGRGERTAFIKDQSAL
Sequence,furin cleavage Z-score (7.5 min),furin cleavage Z-score (15 min),furin cleavage Z-score (30 min)
CAEVPCHEPSAGNASASA [HC2372],-0.836 (inactive),1.11,-0.669 (inactive)
CAGAPPCVIGAGNASASA [HC443],1.73,-1.15 (inactive),-0.113 (inactive)
CALAGTHGLVAGNASASA [HC540],0.465 (inactive),1.56,0.729 (inactive)
CATDRSGAPTAGNASASA [HC420],-0.957 (inactive),-0.534 (inactive),0.262 (inactive)
CANVSVAHDGAGNASASA [HC1555],0.322 (inactive),-0.558 (inactive),0.0108 (inactive)
CAALENLVILAGNASASA [HC534],-0.644 (inactive),-1.06 (inactive),-0.181 (inactive)
CARIKRAGGFAGNASASA [FS-2261],6.34 (active),8.63 (active),7.18 (active)
CARGARVVFKAGNASASA [FS-2930],-2.06 (inactive),-1.04 (inactive),-0.554 (inactive)
CARIKKSKMIAGNASASA [FS-2260],-0.171 (inactive),1.16,-0.504 (inactive)
CARFWRSTGFAGNASASA [FS-2669],0.601 (inactive),1.09,0.345 (inactive)
CAREKRGNGWAGNASASA [FS-2254],-0.781 (inactive),0.97 (inactive),2.15
CARIKRAEGWAGNASASA [FS-2149],6.5 (active),7.28 (active),7.15 (active)
CARAKKIFGWAGNASASA [FS-1680],1.69,0.732 (inactive),0.406 (inactive)
CARSLRSEFKAGNASASA [FS-3209],-0.188 (inactive),-0.988 (inactive),0.991 (inactive)
CARIKRMVFKAGNASASA [FS-1722],5.13 (active),5.7 (active),8.11 (active)
CADNMEECSQAGNASASA [HC1821],-1.18 (inactive),-0.208 (inactive),-1.08 (inactive)
CALAVAVEPVAGNASASA [HC644],0.342 (inactive),-1.7 (inactive),-0.692 (inactive)
CAANLLWRQEAGNASASA [HC1275],1.65,1.09,0.698 (inactive)
CARAKRAVSHAGNASASA [FS-2544],7.56 (active),8.33 (active),7.62 (active)
CARNKRQSKSAGNASASA [FS-3009],3.6 (active),6.73 (active),6.06 (active)
CARAPRSVGGAGNASASA [FS-1886],-0.25 (inactive),0.302 (inactive),0.769 (inactive)
CARNKRNSKMAGNASASA [FS-2397],6.32 (active),8.34 (active),7.25 (active)
CARNKRNSKMAGNASASA [FU4],5.8 (active),8.1 (active),7.99 (active)
CARAKRSPKHAGNASASA [FS-2639],5.3 (active),6.19 (active),6.5 (active)
CARNKRIWASAGNASASA [FS-2728],0.843 (inactive),1.63,-0.176 (inactive)
CARNKRLSISAGNASASA [FS-3007],0.116 (inactive),-1.14 (inactive),0.746 (inactive)
CARAKRGNIHAGNASASA [FS-2250],0.0194 (inactive),0.245 (inactive),1.46
CADIYHSVSHAGNASASA [HC1650],-2.02 (inactive),-1.09 (inactive),-0.935 (inactive)
